# Assay outcomes deposited in PubChem by several laboratories.
# SIRT5 block: SIRT5 desuccinylase inhibitors, primary screen, biochemical, fluorescence imaging, single point, set 5; NAD-dependent protein deacylase sirtuin-5, mitochondrial (Homo sapiens), Q9NXA8; Purified SirT5, succinyl-peptide AMC, trypsin-coupled fluorescence; inhibition, % at 15 µM; actives 1.1% (n = 330,000); AID 652115, 2013; in the data active = inhibition above about 15%
# UBC9 SUMO inh: inhibitors of in vitro SUMOylation cascade, primary screen, biochemical, HTRF, uHTS; actives 0.36% (n = 290,000); AID 2006, 2009; SUMO-conjugating enzyme UBC9 (Homo sapiens), P63279; inhibition, % at 35 µM; HTRF SUMOylation assay, SAE1/SAE2 + UBC9; in the data active = inhibition above about 50%, passing the limit was not always enough
# CASP6 VEID inh: human caspase-6 inhibitors, primary screen, biochemical, VEID-R110 fluorescence, single point, set 2. P55212. purified caspase-6, Z-VEID-R110 cleavage fluorescence. inhibition, % at 12.5 µM. actives 0.53% (n = 350,000);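 active = mean inhibition across replicates at least about 35%, with every replicate also reaching that limit, limit read from the data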
# NSD2 HMT inh: NSD2 histone methyltransferase inhibitors, primary screen, biochemical, AlphaScreen, single concentration, set 2 | Histone-lysine N-methyltransferase NSD2 (Homo sapiens), O96028 | NSD2 peptide methylation, 120 min | inhibition, % at 12.5 µM | actives 0.54% (n = 310,000) | AID 743445, 2014; in the data active = inhibition above about 50%
# Target sequence (O96028 whole entry, looked up): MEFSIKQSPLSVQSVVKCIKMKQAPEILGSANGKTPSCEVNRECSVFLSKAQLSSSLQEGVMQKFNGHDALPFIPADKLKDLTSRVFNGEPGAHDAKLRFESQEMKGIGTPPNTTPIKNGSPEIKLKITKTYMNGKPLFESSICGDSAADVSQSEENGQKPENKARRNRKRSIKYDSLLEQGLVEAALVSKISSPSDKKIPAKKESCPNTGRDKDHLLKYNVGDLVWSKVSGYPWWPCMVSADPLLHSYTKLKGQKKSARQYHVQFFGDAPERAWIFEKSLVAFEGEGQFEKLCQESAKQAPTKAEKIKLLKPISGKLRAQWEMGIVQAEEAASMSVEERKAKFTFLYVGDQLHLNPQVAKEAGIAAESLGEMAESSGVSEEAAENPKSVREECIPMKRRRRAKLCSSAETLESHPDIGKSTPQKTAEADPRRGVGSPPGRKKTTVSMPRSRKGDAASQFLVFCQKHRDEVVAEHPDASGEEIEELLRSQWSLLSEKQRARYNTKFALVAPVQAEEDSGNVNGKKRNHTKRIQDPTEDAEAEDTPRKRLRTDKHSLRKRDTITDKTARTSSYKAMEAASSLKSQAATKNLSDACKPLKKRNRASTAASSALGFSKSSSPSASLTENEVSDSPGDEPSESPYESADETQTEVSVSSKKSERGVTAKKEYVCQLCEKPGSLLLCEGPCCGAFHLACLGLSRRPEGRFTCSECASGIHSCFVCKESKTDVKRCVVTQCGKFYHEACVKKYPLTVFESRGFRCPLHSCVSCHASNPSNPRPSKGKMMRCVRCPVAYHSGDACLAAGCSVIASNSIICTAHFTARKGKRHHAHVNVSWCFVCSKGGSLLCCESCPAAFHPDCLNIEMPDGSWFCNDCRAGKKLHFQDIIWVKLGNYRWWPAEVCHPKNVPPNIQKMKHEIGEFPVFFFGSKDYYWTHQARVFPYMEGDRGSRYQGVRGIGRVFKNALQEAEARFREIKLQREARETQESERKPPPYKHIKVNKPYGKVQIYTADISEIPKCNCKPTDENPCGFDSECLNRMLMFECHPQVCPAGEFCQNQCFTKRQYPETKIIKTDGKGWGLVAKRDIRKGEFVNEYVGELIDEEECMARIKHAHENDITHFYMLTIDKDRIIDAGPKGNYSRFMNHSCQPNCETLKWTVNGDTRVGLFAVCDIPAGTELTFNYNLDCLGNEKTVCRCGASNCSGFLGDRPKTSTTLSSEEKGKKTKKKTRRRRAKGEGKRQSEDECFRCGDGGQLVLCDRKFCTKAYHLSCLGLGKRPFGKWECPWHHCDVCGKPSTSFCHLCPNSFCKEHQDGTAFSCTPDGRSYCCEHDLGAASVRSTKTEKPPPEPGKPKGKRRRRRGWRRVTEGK
# AlphaScreen art: AlphaScreen signal interference with preloaded methylated product, dose response, artefact control for NSD2 inhibitor project, biochemical, cherry-picked samples; shares compounds with NSD2 HMT inh; AlphaScreen artifact counterscreen, preloaded methylated H4 peptide; AC35, µM (doses to about 10 µM); actives 9.4% (n = 1,500); AID 1053174, 2014; call rule not given here
# A number is an active result; n = inactive; x = not tested or not shown. A selection: hits, their analogues and other compounds. The true share with any hit is near 1.6%.
SMILES,SIRT5 block,UBC9 SUMO inh,CASP6 VEID inh,NSD2 HMT inh,AlphaScreen art
C[C@H]1CN([C@@H](C)CO)C(=O)c2cc(C3=CCCC3)cnc2O[C@H]1CN(C)C(=O)c1ccncc1,n,x,n,x,x
COc1cc(Br)c(C(=O)c2nccc3cc(OC)c(OC)cc23)cc1OC,n,x,97,99,n
Cc1cccc(C)c1NC(=O)c1c[nH]c2ccccc12,n,n,n,143,n
COc1ccc2c3c(n(C)c2c1)[C@@H](CO)N(C(=O)C1CCCC1)CC31CCN(C(=O)CN(C)C)CC1,n,x,n,x,x
O=C(CCS(=O)(=O)c1ccc(Cl)cc1)NCCC1=CCCCC1,n,n,n,n,x
CO[C@@H]1CN(C)C(=O)c2cc(NC(=O)C3CCC3)ccc2OC[C@@H](C)N(C(=O)NC(C)C)C[C@@H]1C,n,x,n,x,x
CCS(=O)(=O)c1nc(S(=O)(=O)c2ccc(Cl)cc2)c(N2CCC3(CC2)OCCO3)s1,n,n,n,n,x
Cc1noc(C)c1NC(=O)Nc1ccc2c(c1)CC(=O)N([C@H](C)CO)C[C@H](C)[C@H](CN(C)S(=O)(=O)c1c(C)noc1C)O2,n,x,n,x,x
NS(=O)(=O)c1ccc(N=Nc2ccc(=O)[nH]c2O)cc1,n,n,70.5,109.6,n
Cc1noc(C)c1NC(=O)Nc1cccc2c1O[C@@H](CN(C)Cc1ccc(-c3ccccc3)cc1)[C@H](C)CN([C@@H](C)CO)C2=O,n,x,n,x,x
COCC(=O)Nc1ccc2c(c1)OC[C@H](C)N(CC1CC1)C[C@H](C)[C@@H](OC)CN(C)C2=O,n,x,n,x,x
O=C(NCc1ccccn1)c1ccc([N+](=O)[O-])cc1,n,n,n,n,x
C[C@@H]1CN([C@H](C)CO)C(=O)c2cc(NC(=O)Nc3ccc(F)cc3)ccc2O[C@@H](C)CCCCO[C@H]1CN(C)S(=O)(=O)c1cccs1,n,x,n,x,x
O=C(Nc1cc(F)ccc1F)N1CCN(c2ccnc3cc(Cl)ccc23)CC1,n,n,n,61,n
COc1cc(N(C)C)ccc1C=c1c2ccccc2n2c1cc(-c1ccccc1)[n+]2C,n,x,61.3,85.2,1.48µM
COc1ccc(/C=C2/C(=O)N(c3c(F)c(F)c(F)c(F)c3F)N=C2C)cc1,n,n,n,58.2,n
C[C@H](CO)N1C[C@H](C)[C@H](CN(C)Cc2ccccc2)Oc2ccc(NC(=O)C3CC3)cc2CC1=O,n,x,n,x,x
O=C(c1cccc(F)c1)N1CC2(C1)[C@@H](c1ccccc1)[C@H](CO)N2C(=O)C1CCC1,n,x,n,x,x
COc1ccc(-c2nnc3n2N=C(C)CS3)cc1,x,n,x,68.5,n
CCN(CC)CCCNc1nc2ccccc2c2[nH]c3ccc(OC)cc3c12,x,x,n,56,n
O=C(O)CC1NC(=S)N(Cc2ccccc2)C1=O (stereo unspecified),n,x,n,n,x
CC(Oc1ccc(Cl)cc1Cl)C(=O)NC(Cc1ccccc1)C(=O)O (stereo unspecified),n,x,n,53,n
Cc1cc(C)c2c(c1)N[C@H](c1cccs1)[C@@H]1CCO[C@H]21,n,n,n,50.2,n
CCNC(=S)N(CCCN(CC)CC)Cc1cc2cc3c(cc2[nH]c1=O)OCO3,n,n,n,84.1,n
COc1cc(N)c(C(=O)c2nccc3cc(OC)c(OC)cc23)cc1OC,n,n,n,72,n
SMILES,SIRT5 block,UBC9 SUMO inh,CASP6 VEID inh,NSD2 HMT inh,AlphaScreen art
Oc1c(Br)cc(Br)c2cccnc12,n,x,n,x,x
COc1ccccc1NC(=O)c1ccccc1NS(=O)(=O)N1CCCC1,x,n,x,83.0,n
COc1ccc(C(=O)NC(=S)Nc2ccc(CN3CCOCC3)cc2)cc1,n,n,n,n,x
CCOc1ncccc1C(=O)Nc1ccccc1N1CCOCC1,n,x,n,n,x
CC(C)(C)c1cc(C(=O)N/N=C/c2ccncc2)n[nH]1,n,n,n,54.9,n
COCCn1cnc2c1c(=O)n(CC(=O)Nc1cc(C)on1)c(=O)n2Cc1ccccc1,x,n,x,n,x
Oc1ccc(-c2csc(Nc3cccc4ccccc34)n2)cc1O,n,n,43.1,50.7,n
